Assay results taken from the supplement of paper PMC10849652.
Targets with a hit are over-represented here; the source holds about 7,900 in all. About 0.6% of all pairs of compound and target were hits. Values without a mark were called inactive.

Compound: Cn1cncc1[C@@](N)(c1ccc(Cl)cc1)c1ccc2c(c1)c(-c1cccc(Cl)c1)cc(=O)n2C [tipifarnib]
Test: log2 fold change, soluble protein after heating vs DMSO (PISA); higher = thermal stabilisation; K562 cells, 10 uM, 30 min; active = over 0.2 and 3.5 SD of the protein, either way, in both replicates (recomputed)
Procedure, shortened: (§1)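 K562 cells at 2×10^6 cells/mL were treated for 30 min with 10 μM compound, and aliquots were heated for 3 min over 48°C-58°C before pooling. Extraction used PBS with 0.5% NP-40 at 4°C, and soluble protein was the supernatant after 21,000xg for 90 min, measured by TMTpro 16plex LC-MS/MS with channel sums equalised. Thermal stability values, relative to control samples and from duplicates, are log2 fold changes.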

Chain of UniProt O43432 (O43432 whole entry, looked up): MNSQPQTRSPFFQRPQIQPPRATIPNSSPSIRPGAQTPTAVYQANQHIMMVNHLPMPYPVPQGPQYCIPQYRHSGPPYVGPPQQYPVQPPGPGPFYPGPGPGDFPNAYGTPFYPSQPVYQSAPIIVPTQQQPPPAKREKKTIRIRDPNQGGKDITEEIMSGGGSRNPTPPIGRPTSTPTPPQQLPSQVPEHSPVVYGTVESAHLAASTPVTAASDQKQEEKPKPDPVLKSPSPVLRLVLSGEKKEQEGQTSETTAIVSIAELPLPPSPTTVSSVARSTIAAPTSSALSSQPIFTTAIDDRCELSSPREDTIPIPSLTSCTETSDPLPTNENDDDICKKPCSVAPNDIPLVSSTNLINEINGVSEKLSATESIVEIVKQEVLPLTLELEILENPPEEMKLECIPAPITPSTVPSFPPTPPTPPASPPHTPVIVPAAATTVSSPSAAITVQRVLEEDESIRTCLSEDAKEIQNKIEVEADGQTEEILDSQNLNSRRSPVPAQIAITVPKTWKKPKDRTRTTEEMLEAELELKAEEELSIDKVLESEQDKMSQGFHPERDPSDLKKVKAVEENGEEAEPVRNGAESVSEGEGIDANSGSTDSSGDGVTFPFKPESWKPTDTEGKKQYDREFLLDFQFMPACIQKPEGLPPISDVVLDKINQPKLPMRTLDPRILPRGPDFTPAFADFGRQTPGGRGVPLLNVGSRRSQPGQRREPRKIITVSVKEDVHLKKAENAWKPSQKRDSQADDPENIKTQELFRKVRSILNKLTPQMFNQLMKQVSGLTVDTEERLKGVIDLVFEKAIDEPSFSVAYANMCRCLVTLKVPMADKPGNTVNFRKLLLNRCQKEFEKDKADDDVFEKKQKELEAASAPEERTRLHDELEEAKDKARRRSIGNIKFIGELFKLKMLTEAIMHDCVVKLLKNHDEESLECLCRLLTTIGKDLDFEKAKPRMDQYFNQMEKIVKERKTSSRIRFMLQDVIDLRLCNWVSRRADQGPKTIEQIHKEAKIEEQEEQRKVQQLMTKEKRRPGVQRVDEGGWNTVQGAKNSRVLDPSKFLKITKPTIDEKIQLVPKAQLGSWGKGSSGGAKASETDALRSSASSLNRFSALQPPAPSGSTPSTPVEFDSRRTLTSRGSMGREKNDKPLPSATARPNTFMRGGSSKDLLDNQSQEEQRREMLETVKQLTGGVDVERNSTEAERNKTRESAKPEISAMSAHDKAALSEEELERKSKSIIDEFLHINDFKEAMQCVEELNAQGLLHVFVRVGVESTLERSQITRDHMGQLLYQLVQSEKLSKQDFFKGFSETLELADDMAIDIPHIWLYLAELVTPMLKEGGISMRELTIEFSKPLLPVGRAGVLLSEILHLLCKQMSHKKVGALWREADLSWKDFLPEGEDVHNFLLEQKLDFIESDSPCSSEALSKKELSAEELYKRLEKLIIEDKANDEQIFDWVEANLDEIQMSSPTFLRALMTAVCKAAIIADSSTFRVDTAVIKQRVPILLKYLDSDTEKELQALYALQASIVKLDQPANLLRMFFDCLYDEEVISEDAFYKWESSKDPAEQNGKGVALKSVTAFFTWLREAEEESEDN
Chain of UniProt Q9H410 (Q9H410 whole entry, looked up): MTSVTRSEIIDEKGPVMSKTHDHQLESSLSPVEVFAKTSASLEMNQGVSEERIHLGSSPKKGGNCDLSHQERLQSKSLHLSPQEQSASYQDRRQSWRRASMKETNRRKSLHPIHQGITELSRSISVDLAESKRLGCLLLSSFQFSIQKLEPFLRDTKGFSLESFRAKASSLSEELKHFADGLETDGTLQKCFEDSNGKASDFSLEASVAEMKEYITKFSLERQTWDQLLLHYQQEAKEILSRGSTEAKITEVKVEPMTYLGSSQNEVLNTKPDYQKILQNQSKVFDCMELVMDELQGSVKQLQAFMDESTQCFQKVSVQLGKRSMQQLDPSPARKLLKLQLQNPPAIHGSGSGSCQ
Chain of UniProt O00418 (O00418 whole entry, looked up): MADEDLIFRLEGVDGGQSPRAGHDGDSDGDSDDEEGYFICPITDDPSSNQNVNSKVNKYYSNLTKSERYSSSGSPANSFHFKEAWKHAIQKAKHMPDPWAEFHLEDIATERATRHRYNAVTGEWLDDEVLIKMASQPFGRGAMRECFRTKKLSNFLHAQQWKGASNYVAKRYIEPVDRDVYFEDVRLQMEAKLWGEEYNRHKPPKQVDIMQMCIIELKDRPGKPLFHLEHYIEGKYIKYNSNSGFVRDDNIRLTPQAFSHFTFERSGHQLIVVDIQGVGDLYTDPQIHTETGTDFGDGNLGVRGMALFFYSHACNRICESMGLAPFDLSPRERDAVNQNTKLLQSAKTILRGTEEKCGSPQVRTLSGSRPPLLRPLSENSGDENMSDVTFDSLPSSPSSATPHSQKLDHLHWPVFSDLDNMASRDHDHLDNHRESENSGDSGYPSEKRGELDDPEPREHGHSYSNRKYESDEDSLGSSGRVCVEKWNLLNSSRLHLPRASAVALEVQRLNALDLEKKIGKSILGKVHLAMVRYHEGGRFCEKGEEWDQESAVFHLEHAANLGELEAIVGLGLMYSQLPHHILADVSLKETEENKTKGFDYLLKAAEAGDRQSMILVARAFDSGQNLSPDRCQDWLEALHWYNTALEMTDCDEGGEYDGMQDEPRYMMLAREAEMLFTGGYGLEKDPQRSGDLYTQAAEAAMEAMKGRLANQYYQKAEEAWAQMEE
Chain of UniProt P68104 (P68104 whole entry, looked up): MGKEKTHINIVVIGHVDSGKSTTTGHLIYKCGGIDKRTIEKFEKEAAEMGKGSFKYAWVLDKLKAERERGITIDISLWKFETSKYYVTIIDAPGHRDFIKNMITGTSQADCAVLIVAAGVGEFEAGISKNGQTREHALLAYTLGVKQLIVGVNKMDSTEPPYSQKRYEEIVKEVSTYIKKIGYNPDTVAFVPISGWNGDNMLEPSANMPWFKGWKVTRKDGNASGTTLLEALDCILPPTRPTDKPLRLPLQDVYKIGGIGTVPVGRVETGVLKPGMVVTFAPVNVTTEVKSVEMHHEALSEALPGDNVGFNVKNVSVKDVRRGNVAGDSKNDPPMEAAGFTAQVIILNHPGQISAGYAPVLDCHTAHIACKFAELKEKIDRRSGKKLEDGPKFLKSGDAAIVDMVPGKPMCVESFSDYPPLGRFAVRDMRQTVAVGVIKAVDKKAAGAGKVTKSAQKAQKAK
Chain of UniProt O75822 (O75822 whole entry, looked up): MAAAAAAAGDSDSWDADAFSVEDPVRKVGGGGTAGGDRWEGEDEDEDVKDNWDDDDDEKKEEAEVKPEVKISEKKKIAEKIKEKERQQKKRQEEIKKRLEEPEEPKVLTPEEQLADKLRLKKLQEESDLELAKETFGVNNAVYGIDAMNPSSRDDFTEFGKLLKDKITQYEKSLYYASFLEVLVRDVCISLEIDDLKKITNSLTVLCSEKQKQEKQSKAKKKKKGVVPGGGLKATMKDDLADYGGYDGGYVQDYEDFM
Chain of UniProt P54760 (P54760 whole entry, looked up): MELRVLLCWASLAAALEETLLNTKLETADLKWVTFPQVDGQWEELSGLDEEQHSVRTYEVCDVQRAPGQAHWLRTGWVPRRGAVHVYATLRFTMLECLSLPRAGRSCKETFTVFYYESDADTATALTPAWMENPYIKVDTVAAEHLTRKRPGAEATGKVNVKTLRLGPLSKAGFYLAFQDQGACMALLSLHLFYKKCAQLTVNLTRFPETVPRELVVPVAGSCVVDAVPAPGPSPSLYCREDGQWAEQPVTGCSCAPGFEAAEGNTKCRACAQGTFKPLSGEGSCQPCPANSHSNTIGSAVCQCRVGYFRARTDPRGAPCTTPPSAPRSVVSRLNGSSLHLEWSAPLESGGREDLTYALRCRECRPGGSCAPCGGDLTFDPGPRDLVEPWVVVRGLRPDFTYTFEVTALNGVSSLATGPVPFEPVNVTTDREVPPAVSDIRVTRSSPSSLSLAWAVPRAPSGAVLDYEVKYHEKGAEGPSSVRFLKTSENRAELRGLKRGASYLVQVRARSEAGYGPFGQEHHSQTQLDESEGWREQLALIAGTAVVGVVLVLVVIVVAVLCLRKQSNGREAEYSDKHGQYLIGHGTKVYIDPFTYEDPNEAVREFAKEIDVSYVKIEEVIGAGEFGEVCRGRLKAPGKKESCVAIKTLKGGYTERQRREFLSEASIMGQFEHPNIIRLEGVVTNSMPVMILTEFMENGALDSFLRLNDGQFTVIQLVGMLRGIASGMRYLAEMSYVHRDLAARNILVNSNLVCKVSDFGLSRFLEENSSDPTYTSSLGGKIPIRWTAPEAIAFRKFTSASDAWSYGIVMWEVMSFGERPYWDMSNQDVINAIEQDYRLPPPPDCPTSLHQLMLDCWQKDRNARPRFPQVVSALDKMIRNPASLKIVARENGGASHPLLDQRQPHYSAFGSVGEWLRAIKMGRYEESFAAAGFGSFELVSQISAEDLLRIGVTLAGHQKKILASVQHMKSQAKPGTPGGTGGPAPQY
Chain of UniProt Q86YN1 (Q86YN1 whole entry, looked up): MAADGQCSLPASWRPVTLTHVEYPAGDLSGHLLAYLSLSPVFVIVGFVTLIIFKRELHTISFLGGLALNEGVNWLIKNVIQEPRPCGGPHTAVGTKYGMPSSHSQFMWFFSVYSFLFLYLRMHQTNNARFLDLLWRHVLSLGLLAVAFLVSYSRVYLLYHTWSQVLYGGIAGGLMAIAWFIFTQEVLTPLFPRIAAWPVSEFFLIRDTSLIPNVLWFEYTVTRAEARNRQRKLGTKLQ
Chain of UniProt Q9Y6B2 (Q9Y6B2 whole entry, looked up): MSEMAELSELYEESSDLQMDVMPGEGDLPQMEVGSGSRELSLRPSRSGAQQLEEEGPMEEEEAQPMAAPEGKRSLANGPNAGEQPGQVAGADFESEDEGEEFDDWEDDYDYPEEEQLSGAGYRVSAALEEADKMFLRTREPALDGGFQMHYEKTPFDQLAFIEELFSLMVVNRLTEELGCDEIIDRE

In order of rising log2 fold change:
1. EPHB4 (UniProt P54760)  -0.257
2. DENND1A isoform 6 (UniProt Q8TEH3)  -0.113
3. DCP2 (UniProt Q8IU60)  -0.112
4. EID1 (UniProt Q9Y6B2)  -0.097
5. EEF2K (UniProt O00418)  -0.092
6. EEF1A1 (UniProt P68104)  -0.057
7. FAM193B (UniProt Q96PV7)  -0.027
8. ELF1 (UniProt P32519)  -0.024
9. EZH2 isoform 2 (UniProt Q15910)  -0.021
10. F2RL3 (UniProt Q96RI0)  -0.016
11. DDX11 (UniProt Q96FC9)  0.005
12. CTNNBL1 (UniProt Q8WYA6)  0.022
13. DSN1 (UniProt Q9H410)  0.027
14. ELAC1 (UniProt Q9H777)  0.036
15. DOLPP1 (UniProt Q86YN1)  0.075
16. EIF3J isoform 2 (UniProt O75822)  0.078
17. CWF19L2 (UniProt Q2TBE0)  0.083
18. EIF4G3 isoform 3 (UniProt O43432)  0.083
19. ENTPD7 (UniProt Q9NQZ7)  0.163
20. DYNC1I2 isoform 2 (UniProt Q13409)  0.177
21. ENTR1 (UniProt Q96C92)  0.259

Compound: FC(F)(F)c1ccc(/C=C/c2nc(COc3ccc(CCCCn4ccnn4)cc3)co2)cc1 [mubritinib]
Test: as above
Procedure, shortened: as §1

In order of falling log2 fold change:
1. DDX46, A0A0C4DG89  0.242
2. EID1 (UniProt Q9Y6B2)  0.208
3. EPHB4 (UniProt P54760)  0.176
4. DOP1A (UniProt Q5JWR5)  0.127
5. EIF3J isoform 2 (UniProt O75822)  0.1
6. ENTPD7 (UniProt Q9NQZ7)  0.097
7. DCAF4 (UniProt Q8WV16)  0.094
8. DCAF12 (UniProt Q5T6F0)  0.087
9. DYNC1I2 isoform 2 (UniProt Q13409)  0.067
10. DHRS13 (UniProt Q6UX07)  0.049
11. DOLPP1 (UniProt Q86YN1)  0.021
12. EIF4G3 isoform 3 (UniProt O43432)  -0.005
13. EEF1D isoform 3 (UniProt P29692)  -0.014
14. DDX11 (UniProt Q96FC9)  -0.015
15. DSN1 (UniProt Q9H410)  -0.03
16. EEF1A1 (UniProt P68104)  -0.033
17. ELMO1 (UniProt Q92556)  -0.087
18. EZH2 isoform 2 (UniProt Q15910)  -0.097
19. DDX27 (UniProt Q96GQ7)  -0.146
20. EEF2K (UniProt O00418)  -0.371

In the case of EHBP1 (UniProt Q8NDI1), the log2 fold change is reported as -0.586 (active).
